{
  "source": "the supplement of paper PMC6555819",
  "data": [
    {"system": "VDR:RXRa (NR concentration 270 nM, RXRa partner concentration 90 nM)", "assay": "PBM binding z-score (relative to random genomic background probes); higher = stronger binding; sequences stand for … in GC…GCGATTGACAGCGTAGAATGAAGG", "protocol": "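Protein-binding microarray (Agilent 4x180K custom design, double-stranded 60-nt probes: 5' GC cap, 34-nt variable region, 24-nt constant primer region; full probe sequence given). Purified or IVT nuclear receptor:RXRα heterodimers (3:1 NR:RXRα, mostly 270:90 nM) or homodimers were incubated for 1 h in PBS with 2% milk and no ligand, then detected with Alexa488 antibodies. Fluorescence from o1-orientation probes (~5 replicates averaged) was converted to z-scores against 500 random hg19 background probes. Variable regions are seed direct-repeat (DR0–DR5) sites, all their single-nucleotide variants and half-site ablations.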", "values": [
      {"sequence": "GCCTGTAGATCAAGGTTAAGAAAGACTAAGCTAA", "PBM binding z-score": 0.142},
      {"sequence": "CCTACTGGGACAAGGTCATTGATCAGTCAAAGCA", "PBM binding z-score": 3.48},
      {"sequence": "CCAGACAGGTAAAAGGTAACTCAGTCTGGTACGC", "PBM binding z-score": 0.318},
      {"sequence": "TCTTGGAGGACACGAAGGTCAGAGCTTTCCAGAG", "PBM binding z-score": 2.35},
      {"sequence": "CGAACTAGGTCCGAACAGGACAGTGAAGGATGAT", "PBM binding z-score": -0.576},
      {"sequence": "ATACCAAGGTGATCGTGGGGTCGTTGATACTAAC", "PBM binding z-score": 3.44},
      {"sequence": "TCAAATAGGTAAAGGTGAAAGTCGAACGATATGA", "PBM binding z-score": 1.17},
      {"sequence": "CGAACTAGGTCAGAACAGGACAGAGAAGGATGAT", "PBM binding z-score": 0.496},
      {"sequence": "CCTACTGGGCCAGGAAAGGTCATTGATTCAGTGA", "PBM binding z-score": 3.53},
      {"sequence": "GATACAGGGTCAGCTAGAGGCCCGAGTATGGAAA", "PBM binding z-score": 2.11},
      {"sequence": "ACTATTAGTTGAGTTAGGGCAACCGATACGACGC", "PBM binding z-score": 0.0394},
      {"sequence": "TAGCCTAGGTCAGATCGGGCCAGTAGACGCTATA", "PBM binding z-score": 0.169},
      {"sequence": "TCATATAGGTAAGTGCTAGGTGAAAGTCCGATCT", "PBM binding z-score": 0.679},
      {"sequence": "TTACCAAGGCGAGCTGAGGTCGTTGATCCAACTC", "PBM binding z-score": 1.63},
      {"sequence": "TGTCAAAGTTCAAAGGAAACGTAAGTATCCACAC", "PBM binding z-score": 3.86},
      {"sequence": "TTACCAAGTTGAAGGTCGTTGATCCCTCTGTAGA", "PBM binding z-score": 1.13},
      {"sequence": "AGAATGAGGTTACCAAAGATCAGAGAAACGCTTG", "PBM binding z-score": 1.36},
      {"sequence": "TCTTGTAGATCAAGCAGGTTAAGATAGCCTGAGT", "PBM binding z-score": 0.573},
      {"sequence": "TCTTGTAGATCAGAAGGTTAAGAAAGCTGGCCAA", "PBM binding z-score": 0.671},
      {"sequence": "TCATATGGGTAATACAGGTGAAAGTCGGCATCTA", "PBM binding z-score": 0.677},
      {"sequence": "TATACAGGGTCAAAGTCCAGAGTACGAATGTCGA", "PBM binding z-score": 5.09},
      {"sequence": "TGTCAAAGTTTAAAGGTAACGTAAGTATCCACAC", "PBM binding z-score": 1.33},
      {"sequence": "ATCTCTAGGTAAAGTACAGTGAAAGATCGATAGA", "PBM binding z-score": -0.177},
      {"sequence": "CCTTACCGGTCACTGACAGGTTATAGCATTTGGA", "PBM binding z-score": 0.869},
      {"sequence": "AATACAGGGTCACAAGGCCAGAGTAGGTACGAAT", "PBM binding z-score": 4.82},
      {"sequence": "TCTTGTAGATCAACAGGAGATTAAGAAAGATCGA", "PBM binding z-score": 0.136},
      {"sequence": "ATCTCTAAGTAACAAGTTCAGTGAAAGAGAGGAC", "PBM binding z-score": 1.87},
      {"sequence": "GATAGAGGGTCAGCTAGAGGCCAGAGTATGGAAA", "PBM binding z-score": 2.45},
      {"sequence": "TCTTGTAGATCAAGGGTTAAGAAAGCCGAAGCCT", "PBM binding z-score": 0.604},
      {"sequence": "CGTCAAAGTTCAACTAAGGTAACGCAAAGCACGC", "PBM binding z-score": 4.64},
      {"sequence": "ATAGGTAGGTTAGCTGGGGTCATTCAGACTAGGC", "PBM binding z-score": 6.28},
      {"sequence": "CGAACTAGGACATTGACAGGACAGTGAATAGTAA", "PBM binding z-score": -0.192},
      {"sequence": "CGACCAAGGTCAAAGGTCAGTGAAGAGATGACGG", "PBM binding z-score": 6.85},
      {"sequence": "CGTCAAAGTACAACTAAGGTAACGTAAAGCACGC", "PBM binding z-score": 0.523},
      {"sequence": "CGTCAAAGTTGAAGGTAACGTAACAGAAAGCAGC", "PBM binding z-score": -0.0741},
      {"sequence": "CCAGACAGATGAGAAGGTAACTCAGCCTCGATTA", "PBM binding z-score": 0.0435},
      {"sequence": "CCGACAGGGGCATAAGGTTACCATAAGCCAGCCC", "PBM binding z-score": 1.1},
      {"sequence": "GGAACGAGGGCAAGTTGATTGCAGAGTTTGATGG", "PBM binding z-score": 0.675},
      {"sequence": "CAGCCTAGGTCAGGGCCAGTCTAGGAGGAACGTT", "PBM binding z-score": 0.0507},
      {"sequence": "CGAACTAGGTCATTGGCAGGACAGTGAATAGTAA", "PBM binding z-score": 2.07}
    ]}
  ]
}
